# Bioassay records from PubChem BioAssay.
# GLP1R inv ag: acts as inverse agonist at human GLP-1 receptor; P43220; HEK293 GLP-1R CRE-luciferase, luminescence, 24 h; GLP-1R form is constitutively active; Potency, µM (top dose mostly 38.3 µM), inactives show at the top dose activity change, negative = inhibition, most hits filed as inhibitors; 410,000 tested, 1.6% active; also: % is scaled to controls: 0 for no effect and ±100 for the full control effect; nearly all actives have a fitted effect of over 55% in size
# Target sequence (P43220 whole entry, looked up): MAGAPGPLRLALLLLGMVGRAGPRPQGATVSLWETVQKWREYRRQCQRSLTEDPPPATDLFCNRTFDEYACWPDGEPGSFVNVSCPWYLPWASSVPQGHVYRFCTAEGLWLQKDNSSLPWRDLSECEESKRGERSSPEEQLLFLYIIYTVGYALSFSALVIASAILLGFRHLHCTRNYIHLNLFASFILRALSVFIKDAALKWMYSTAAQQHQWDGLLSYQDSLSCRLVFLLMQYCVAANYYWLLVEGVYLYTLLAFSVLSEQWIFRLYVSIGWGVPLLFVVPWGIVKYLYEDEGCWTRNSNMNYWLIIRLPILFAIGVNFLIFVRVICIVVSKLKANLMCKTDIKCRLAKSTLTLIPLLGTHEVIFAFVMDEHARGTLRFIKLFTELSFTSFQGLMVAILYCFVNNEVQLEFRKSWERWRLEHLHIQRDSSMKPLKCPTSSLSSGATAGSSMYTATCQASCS
#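 GLP-1R inverse agonism mode: basal reporter luminescence in engineered HEK293 cells measured after one day of compound exposure at 37 deg C, with a 12 min room-temperature detection step.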
# RGS4 inh: human RGS4 inhibition | Potency, µM (doses to about 114 µM), for inactives: at the top dose activity change, negative = inhibition, usual class: inhibitors | P49798 | 390,000 tested, 0.039% active | Transcreener GDP fluorescence polarization, RGS4-accelerated GTP hydrolysis | AID 504845; also: % is scaled to controls: 0 for no effect and ±100 for the full control effect; nearly all actives have a fitted effect of over 75% in size
#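 MLSMR compounds (23 nl, pin-transferred) preincubated 10 min at room temperature with a 500nM (2x) first reagent, then RGS4 at 900nM (2x) plus Transcreener GDP mix added; fluorescence polarization (620/688 nm) read before and after 90 min at 30 °C.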
# PTHR1 agonist: activates the human parathyroid hormone receptor PTHR1; Q03431; HEK293 GP2 PTHR1 cells, GloSensor cAMP luminescence, 1 h; Potency, µM (highest dose often 115 µM), inactives show top-dose activation, most hits filed as activators; 410,000 tested, 0.075% active; also: nearly all actives have a fitted effect of over 55% in size
#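 HEK-293-derived GP2 cells expressing PTHR1 and a GloSensor cAMP reporter, 3,000/well, plated overnight, given luciferin plus IBMX (each 0.5 mM as added) for 1 h at 37 °C, then compound for 1 h at 37 °C. Luminescence was read after 15 min at room temperature.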
# GLP1R cytotox: cytotoxicity in counter-screen for GLP-1R inverse agonists; HEK293 cAMP-luciferase reporter cells, luminescence, 24 h; Potency, µM (titrated, usually from 38.3 µM), inactives show at the top dose activity change, negative = inhibition, actives largely listed as inhibitors; 410,000 tested, 0.13% active;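 also: loss of luciferase light is scored as toxicity; % is scaled to controls: 0 for no effect and ±100 for the full control effect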
#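 A 23 nL compound transfer followed 12 hours of cell culture at 37 deg C; exposure then lasted 24 hr. Luciferase assay detection reagent was dispensed and plates read for luminescence after a 12 min room-temperature wait.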
# GLP-1R agonist: agonists of human GLP-1 receptor; 380,000 tested, 0.007% active; HEK293 GLP-1R CRE-luciferase, luminescence, 4-6 h; cells express a hypersensitive GLP-1R form; P43220; Potency, µM (top dose mostly 45.6 µM), inactives show top-dose activation, actives largely listed as activators; also: % of control where 0% means no effect
# GCN5L2 inh: GCN5L2 (KAT2A) acetyltransferase inhibition; GCN5L2 HAT assay, ThioGlo1 CoA-SH fluorescence; 390,000 tested, 0.21% active; Potency, µM (series often up to 58.9 µM), inactives show at the highest dose activity change, negative = inhibition, most hits filed as inhibitors; Q92830; also: % is scaled to controls: 0 for no effect and ±100 for the full control effect
#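 Fluorescence readout, Ex340nm/Em540nm: ThioGlo1 (50uM final) reacts with free CoA thiol released as 20nM GCN5L2 acetylates H3(1-25) peptide (75uM) using acetyl-CoA (70uM). Compound and enzyme sat 15 min beforehand; 20 min room-temperature reaction.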
# * marks the source's active call; other numbers are inactive results; i = inactive; ? = inconclusive; · = not tested or not shown; [ ] = another dose, or the depositor's remark. Compounds with a hit are over-represented: about 1.8% of the library has one in this group of screens. Calls follow the shape of the dose curve; as a rule, active = well fitted curve in the direction sought with a large enough effect; inconclusive = small, poorly fitted or top-dose-only effect, or another doubt; inactive = no such curve, though single readings can be large; an effect the other way counts as inactive or inconclusive. Potency is read from the fitted curve at half-maximal effect.
SMILES,GLP1R inv ag,RGS4 inh,PTHR1 agonist,GLP1R cytotox,GLP-1R agonist,GCN5L2 inh
COc1ccc(-c2nnc(SCC(=O)N(C)Cc3ccccc3)o2)cc1OC,5.0%,-12.8%,-34.7%,-2.4%,·,-14.3%
Cc1c(NP(=O)(c2ccc(Br)cc2)c2ccc(Br)cc2)c(=O)n(-c2ccccc2)n1C,11.2µM*,-12.5%,i,-14.6%,10.5%,-13.4%
N#CC(C#N)=C(Nc1ccc(F)cc1)SCc1cccc(Br)c1,2µM*,-19.9%,-33.2%,8.8%,-8.2%,-9.4%
O=C(c1cc(COc2cccc(C(F)(F)F)c2)on1)N1CCCC1,-5.8%,·,-26.1%,0.1%,-4.7%,·
Cc1ccc2nc(CSc3nnc(NC(=O)c4ccc(C(C)(C)C)cc4)s3)cc(=O)n2c1,-4.0%,16.6%,-20.4%,-5.4%,·,-5.5%
Cc1noc(C)c1COC(=O)c1ccccc1Sc1ccccc1C#N,8.91µM*,8.2%,-34.7%,-16.4%,10.1%,-12.0%
CC(C)Cc1ccc(C(=O)NCCOc2ccccc2)o1,11.2µM*,-1.4%,-11.2%,0.0%,11.6%,-7.7%
O=C(Nc1ccccc1)c1cc(C2CCCCN2C(=O)CCCc2ccccc2)on1 (stereo not given),?,·,i,-5.5%,-0.6%,·
Cc1cccc(C)c1Nc1nnc(SCC(=O)c2ccc3c(c2)NC(=O)CO3)s1,0.0%,-19.1%,i,-10.2%,-4.0%,1.4%
Oc1ccc(CNc2cccc(F)c2F)c2cccnc12,·,·,·,·,·,-1.7%
Cc1ncoc1C(=O)N1CCc2c([nH]c3ccccc23)C1C(C)(C)C (stereo not given),-27.3%,-10.3%,-11.8%,1.6%,1.6%,-5.3%
Cc1sc2nc(C3CC3)nc(N3CCN(C(=O)c4ccc(F)cc4)CC3)c2c1C,10µM*,-13.3%,-15.6%,1.3%,15.0%,-11.1%
COc1ccc(/C=C/C(=O)C(C(N)=O)=C2SCCS2)cc1,14.2%,8.4%,-14.1%,-1.0%,-21.9%,-1.7%
Cc1nc2c(sc(=S)n2Cc2ccco2)c(=O)n1CC(=O)Nc1cc(F)ccc1F,1.41µM*,-14.3%,-13.9%,-9.8%,-4.4%,-5.5%
CC(C)(C)OC(=O)N[C@H](/C=C/c1ccccc1)C(=O)OC(C)(C)C,-13.8%,-4.8%,i,2.1%,-2.9%,-5.5%
Cc1cc(Nc2ccc(Cl)cc2)n(-c2cccc(Cl)c2)n1,7.94µM*,0.3%[11.4 µM],-15.1%,64.2%,-4.0%,-4.5%
CN(C)CCNC(=O)c1cc2c(s1)-c1ccc(Cl)cc1SC2,12.6µM*,22.9%,1.8%,?,-9.0%,-1.2%
CCCC(CCC)C(N)=O,·,·,·,·,2.4%,·
CCN(CC)CCN(C(=O)c1ccc2c(c1)OCCO2)c1nc2cc(C)cc(C)c2s1,11.2µM*,-0.6%,-27.2%,15.1%,-3.9%,-4.1%
O=C(CCSc1ccccc1)Nc1nccs1,-0.2%,-21.4%,-13.2%[57.5 µM],4.6%,-14.4%,2.6%
CC(C)CCNC(=O)C1(C)CCN1Cc1ccc2ccccc2c1 (stereo not given),10µM*,·,-2.0%,0.1%,7.9%,·
c1ccc(-c2csc3ncnc(N4CCOCC4)c23)cc1,0.0%,7.4%,i,0.5%,8.2%,-0.4%
O=C(NCc1cccs1)Nc1cc(Cl)ccc1Cl,?,11.7%,-0.6%,10µM*,32.1%,0.4%
CCN=C1S/C(=C\c2cn(CC)c3ccccc23)C(=O)N1CC,?,-3.5%,-1.1%,-9.3%,14.1µM*,-6.7%
CCc1ccc(CN2CCC(Oc3ccc(C(=O)N4CCCC4)cc3)CC2)cc1,7.94µM*,-11.5%,-7.8%,?,-8.4%,-0.6%
Cc1ccc(C(=O)C(C(=O)/C=C/c2ccccc2)=C2SCCCS2)cc1,2µM*,-32.0%[11.4 µM],-10.2%[57.5 µM],?,-4.9%,-13.7%
